In the supplement of paper PMC10849652:
About 7,900 targets were measured; listed, in parts, are those with a hit and a random draw of the rest. About 0.6% of all pairs of compound and target were hits. Values without a mark were called inactive.

Legend:
Assay in all cases: log2 fold change, soluble protein after heating vs DMSO (PISA); higher = thermal stabilisation; K562 cells, 10 uM, 30 min; active = over 0.2 and 3.5 SD of the protein, either way, in both replicates (recomputed)
IRAK-1-4 Inhibitor I = compound: C1COCCN1CCN2C3=CC=CC=C3N=C2NC(=O)C4=CC(=CC=C4)[N+](=O)[O-] [IRAK-1-4 Inhibitor I]
Outline: (§1)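 Aliquots of K562 cells (2×10^6 cells/mL) treated with 10 μM compound for 30 min were heated for 3 min over 48°C-58°C. After pooling and extraction in PBS with 0.5% NP-40 at 4°C, soluble protein from a 21,000xg, 90 min spin was quantified by TMTpro 16plex LC-MS/MS with channel sums equalised. Thermal stability is expressed against control samples, from duplicates, as a log2 fold change.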

ibrutinib = compound: C=CC(=O)N1CCC[C@@H](n2nc(-c3ccc(Oc4ccccc4)cc3)c3c(N)ncnc32)C1 [ibrutinib]
Outline: as §1

[1] = compound: CC(=O)c1cnc2ccc(-c3cc(Cl)c(O)c(Cl)c3)nc2c1N[C@H]1CC[C@H](CN(C)C)CC1
Outline: as §1

ralimetinib = compound: CC(C)(C)Cn1c(N)nc2ccc(-c3[nH]c(C(C)(C)C)nc3-c3ccc(F)cc3)nc21 [ralimetinib]
Outline: as §1

[2] = compound: CC(C)(O)CC(=O)NCCn1ccc2ncnc(Nc3ccc(Oc4cccc(C(F)(F)F)c4)c(Cl)c3)c21
Outline: as §1

[3] = compound: CC(C)C1=C2N=C(C=C(N2N=C1)NCC3=CC=CC=C3)NCCCCCCN
Outline: as §1

[4] = compound: CC(C)C[C@@H](C=O)NC(=O)[C@H](CC(C)C)NC(=O)[C@H](CC(C)C)NC(=O)OCc1ccccc1
Outline: as §1

pinometostat = compound: CC(C)N(C[C@H]1O[C@@H](n2cnc3c(N)ncnc32)[C@H](O)[C@@H]1O)[C@H]1C[C@@H](CCc2nc3cc(C(C)(C)C)ccc3[nH]2)C1 [pinometostat]
Outline: as §1

[5] = compound: CC1=C(C(CC(=O)N1)C2=CC=C(C=C2)C(F)(F)F)C(=O)NC3=C(C=C4C(=C3)C=NN4)F
Outline: as §1

[6] = compound: CC1=C(C2=C(C=C1)C(=O)C3=CC=CC=C3N2CCCN)C
Outline: as §1

[7] = compound: CC1=C(C=C(C=C1)NC(=O)C2=CC(=CC=C2)C(C)(C)C#N)NC3=CC4=C(C=C3)N=CN(C4=O)C
Outline: as §1

[8] = compound: CC1=C(C=C(C=C1)NC(=O)C2=CC(=CC=C2)N(C)C)NC(=O)C3=CC=C(C=C3)O
Outline: as §1

[9] = compound: CC1=CC=C(C=C1)SC2=C3C=C(SC3=CN=C2)C(=O)N
Outline: as §1

[10] = compound: CC1=NC(=CC=C1)C2=C(N=C(N2)C(C)(C)C)C3=CC4=NC=CN=C4C=C3
Outline: as §1

Nexturastat A = compound: CCCCN(Cc1ccc(C(=O)NO)cc1)C(=O)Nc1ccccc1 [Nexturastat A]
Outline: as §1

vemurafenib = compound: CCCS(=O)(=O)Nc1ccc(F)c(C(=O)c2c[nH]c3ncc(-c4ccc(Cl)cc4)cc23)c1F [vemurafenib]
Outline: as §1

[11] = compound: CCCS(=O)(=O)Nc1ccc(F)c(C(=O)c2c[nH]c3ncc(Cl)cc23)c1F
Outline: as §1

[12] = compound: CCCc1cc(C)[nH]c(=O)c1CNC(=O)c1cc(-c2ccnc(N3CCN(C)CC3)c2)cc2c1cnn2C(C)C
Outline: as §1

givinostat = compound: CCN(CC)Cc1ccc2cc(COC(=O)Nc3ccc(C(=O)NO)cc3)ccc2c1 [givinostat]
Outline: as §1

barasertib = compound: CCN(CCCOc1ccc2c(Nc3cc(CC(=O)Nc4cccc(F)c4)[nH]n3)ncnc2c1)CCOP(=O)(O)O [barasertib]
Outline: as §1

Sequence of UniProt P06454 (P06454 whole entry, looked up): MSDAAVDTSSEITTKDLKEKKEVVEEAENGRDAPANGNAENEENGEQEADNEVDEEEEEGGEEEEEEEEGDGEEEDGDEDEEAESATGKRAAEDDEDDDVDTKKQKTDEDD
Sequence of UniProt Q9P2B2 (Q9P2B2 whole entry, looked up): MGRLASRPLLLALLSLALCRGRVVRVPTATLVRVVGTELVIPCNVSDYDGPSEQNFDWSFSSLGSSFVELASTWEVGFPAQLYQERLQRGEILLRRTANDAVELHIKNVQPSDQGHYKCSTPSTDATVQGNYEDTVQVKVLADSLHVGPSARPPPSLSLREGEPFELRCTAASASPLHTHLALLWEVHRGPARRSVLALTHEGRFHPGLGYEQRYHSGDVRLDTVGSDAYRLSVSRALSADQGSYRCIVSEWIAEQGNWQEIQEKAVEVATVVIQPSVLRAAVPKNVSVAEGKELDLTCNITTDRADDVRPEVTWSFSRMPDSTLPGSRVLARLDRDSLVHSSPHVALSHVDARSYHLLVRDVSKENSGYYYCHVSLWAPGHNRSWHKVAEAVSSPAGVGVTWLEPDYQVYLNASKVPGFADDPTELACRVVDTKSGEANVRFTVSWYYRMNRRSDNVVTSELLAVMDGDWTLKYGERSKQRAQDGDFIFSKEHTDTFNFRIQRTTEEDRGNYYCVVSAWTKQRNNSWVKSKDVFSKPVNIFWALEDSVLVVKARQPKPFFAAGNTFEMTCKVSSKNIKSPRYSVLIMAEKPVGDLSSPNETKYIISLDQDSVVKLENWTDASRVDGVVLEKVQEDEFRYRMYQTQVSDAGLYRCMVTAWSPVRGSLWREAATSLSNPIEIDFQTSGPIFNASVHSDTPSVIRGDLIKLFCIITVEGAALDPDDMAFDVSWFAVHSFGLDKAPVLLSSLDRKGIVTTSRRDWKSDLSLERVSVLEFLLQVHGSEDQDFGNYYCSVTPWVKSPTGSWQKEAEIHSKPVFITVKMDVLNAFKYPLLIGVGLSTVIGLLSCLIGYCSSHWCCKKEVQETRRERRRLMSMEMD
Sequence of UniProt Q5H8A4 (Q5H8A4 whole entry, looked up): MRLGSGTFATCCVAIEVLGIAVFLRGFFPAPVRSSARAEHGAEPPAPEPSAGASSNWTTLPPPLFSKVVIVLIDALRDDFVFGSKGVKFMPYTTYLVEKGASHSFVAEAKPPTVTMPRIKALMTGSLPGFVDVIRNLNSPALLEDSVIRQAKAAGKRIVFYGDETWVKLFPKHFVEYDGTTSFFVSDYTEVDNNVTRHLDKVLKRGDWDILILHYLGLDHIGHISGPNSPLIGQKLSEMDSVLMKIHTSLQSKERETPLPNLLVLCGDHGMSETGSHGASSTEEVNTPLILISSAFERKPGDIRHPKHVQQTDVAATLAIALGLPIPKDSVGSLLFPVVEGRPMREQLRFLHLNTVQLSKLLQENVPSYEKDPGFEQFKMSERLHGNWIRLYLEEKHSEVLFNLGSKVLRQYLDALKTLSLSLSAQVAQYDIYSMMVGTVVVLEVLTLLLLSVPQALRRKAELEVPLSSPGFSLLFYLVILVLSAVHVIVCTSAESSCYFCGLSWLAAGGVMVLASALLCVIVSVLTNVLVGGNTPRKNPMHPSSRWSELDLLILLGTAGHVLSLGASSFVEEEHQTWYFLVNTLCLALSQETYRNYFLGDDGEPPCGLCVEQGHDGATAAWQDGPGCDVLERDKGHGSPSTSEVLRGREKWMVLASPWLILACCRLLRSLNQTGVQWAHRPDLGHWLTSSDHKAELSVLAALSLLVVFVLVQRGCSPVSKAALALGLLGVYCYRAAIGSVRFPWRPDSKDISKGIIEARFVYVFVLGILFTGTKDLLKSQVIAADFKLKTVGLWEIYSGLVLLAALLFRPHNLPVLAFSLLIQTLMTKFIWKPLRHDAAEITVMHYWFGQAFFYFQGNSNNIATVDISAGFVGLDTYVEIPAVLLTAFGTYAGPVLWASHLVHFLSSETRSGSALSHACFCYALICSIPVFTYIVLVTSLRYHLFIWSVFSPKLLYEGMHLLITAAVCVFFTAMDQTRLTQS
Sequence of UniProt Q15054 (Q15054 whole entry, looked up): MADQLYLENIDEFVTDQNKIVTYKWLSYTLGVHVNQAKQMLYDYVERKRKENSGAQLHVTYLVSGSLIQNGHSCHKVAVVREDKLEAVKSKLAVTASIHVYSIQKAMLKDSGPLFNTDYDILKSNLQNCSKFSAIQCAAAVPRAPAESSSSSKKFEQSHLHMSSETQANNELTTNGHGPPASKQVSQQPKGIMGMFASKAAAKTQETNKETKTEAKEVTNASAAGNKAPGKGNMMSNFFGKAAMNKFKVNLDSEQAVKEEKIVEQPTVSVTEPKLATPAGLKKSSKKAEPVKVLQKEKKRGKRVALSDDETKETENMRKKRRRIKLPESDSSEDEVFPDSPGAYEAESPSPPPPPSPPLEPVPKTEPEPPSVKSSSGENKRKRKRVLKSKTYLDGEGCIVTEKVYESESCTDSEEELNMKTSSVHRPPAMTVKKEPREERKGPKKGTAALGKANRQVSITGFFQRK
Sequence of UniProt P53609 (P53609 whole entry, looked up): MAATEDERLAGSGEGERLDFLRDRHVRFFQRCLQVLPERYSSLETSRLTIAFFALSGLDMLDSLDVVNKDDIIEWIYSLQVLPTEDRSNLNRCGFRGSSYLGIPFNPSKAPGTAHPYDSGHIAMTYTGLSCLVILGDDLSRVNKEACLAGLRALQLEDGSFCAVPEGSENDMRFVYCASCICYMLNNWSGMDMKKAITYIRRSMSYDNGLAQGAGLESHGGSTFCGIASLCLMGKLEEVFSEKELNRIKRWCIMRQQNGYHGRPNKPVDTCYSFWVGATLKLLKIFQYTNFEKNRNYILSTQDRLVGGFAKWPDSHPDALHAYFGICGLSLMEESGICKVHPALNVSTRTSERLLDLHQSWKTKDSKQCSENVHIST
Sequence of UniProt O14974 (O14974 whole entry, looked up): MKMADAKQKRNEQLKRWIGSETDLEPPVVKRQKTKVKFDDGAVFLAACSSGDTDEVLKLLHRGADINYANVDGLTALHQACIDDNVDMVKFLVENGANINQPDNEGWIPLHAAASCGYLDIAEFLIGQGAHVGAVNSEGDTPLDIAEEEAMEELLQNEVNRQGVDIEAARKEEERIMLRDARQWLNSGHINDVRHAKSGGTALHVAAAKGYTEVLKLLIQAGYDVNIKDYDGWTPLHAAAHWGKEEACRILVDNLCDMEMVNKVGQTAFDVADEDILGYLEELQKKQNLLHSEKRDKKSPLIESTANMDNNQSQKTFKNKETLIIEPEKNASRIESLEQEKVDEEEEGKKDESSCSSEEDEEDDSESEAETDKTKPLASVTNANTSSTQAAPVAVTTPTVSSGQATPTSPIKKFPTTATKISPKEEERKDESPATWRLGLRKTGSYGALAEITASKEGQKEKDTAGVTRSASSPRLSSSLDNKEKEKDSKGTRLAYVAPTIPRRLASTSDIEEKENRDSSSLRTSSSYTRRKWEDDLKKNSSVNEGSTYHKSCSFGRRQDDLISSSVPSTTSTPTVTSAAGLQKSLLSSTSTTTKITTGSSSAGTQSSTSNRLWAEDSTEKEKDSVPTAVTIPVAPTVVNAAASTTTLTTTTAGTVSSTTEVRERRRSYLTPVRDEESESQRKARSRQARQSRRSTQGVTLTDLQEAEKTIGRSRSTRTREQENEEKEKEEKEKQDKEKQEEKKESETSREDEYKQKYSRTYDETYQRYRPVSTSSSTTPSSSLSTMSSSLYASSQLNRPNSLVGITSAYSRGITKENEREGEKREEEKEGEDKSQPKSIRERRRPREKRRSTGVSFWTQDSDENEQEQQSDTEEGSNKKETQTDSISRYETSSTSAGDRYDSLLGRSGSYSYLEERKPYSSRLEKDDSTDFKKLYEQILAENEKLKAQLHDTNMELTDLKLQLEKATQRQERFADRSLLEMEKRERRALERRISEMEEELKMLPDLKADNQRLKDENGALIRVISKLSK
Sequence of UniProt Q8NHP8 (Q8NHP8 whole entry, looked up): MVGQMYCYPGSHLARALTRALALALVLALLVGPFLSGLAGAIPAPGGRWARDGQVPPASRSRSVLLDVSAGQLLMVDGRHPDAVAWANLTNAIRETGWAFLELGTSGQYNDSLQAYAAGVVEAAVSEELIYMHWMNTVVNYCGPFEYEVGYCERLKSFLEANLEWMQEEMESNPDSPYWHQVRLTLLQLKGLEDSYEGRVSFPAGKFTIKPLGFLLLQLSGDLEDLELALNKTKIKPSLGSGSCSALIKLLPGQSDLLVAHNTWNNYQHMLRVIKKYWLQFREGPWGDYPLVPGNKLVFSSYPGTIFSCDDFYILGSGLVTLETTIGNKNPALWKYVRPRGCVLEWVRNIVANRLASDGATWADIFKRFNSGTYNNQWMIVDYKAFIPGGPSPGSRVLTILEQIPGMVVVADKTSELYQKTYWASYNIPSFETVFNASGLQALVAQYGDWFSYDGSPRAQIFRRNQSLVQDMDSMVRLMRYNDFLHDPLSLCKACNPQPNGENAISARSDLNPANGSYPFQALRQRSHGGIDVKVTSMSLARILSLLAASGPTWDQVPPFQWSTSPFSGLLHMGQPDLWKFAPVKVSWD
Sequence of UniProt O00233 (O00233 whole entry, looked up): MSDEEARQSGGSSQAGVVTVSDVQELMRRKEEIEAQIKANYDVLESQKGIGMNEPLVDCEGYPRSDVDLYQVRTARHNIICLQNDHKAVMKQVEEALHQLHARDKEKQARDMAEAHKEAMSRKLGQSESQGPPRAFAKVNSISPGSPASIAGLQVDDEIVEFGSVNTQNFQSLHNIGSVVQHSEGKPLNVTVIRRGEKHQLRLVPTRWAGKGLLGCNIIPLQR
Sequence of UniProt Q8WUK0 (Q8WUK0 whole entry, looked up): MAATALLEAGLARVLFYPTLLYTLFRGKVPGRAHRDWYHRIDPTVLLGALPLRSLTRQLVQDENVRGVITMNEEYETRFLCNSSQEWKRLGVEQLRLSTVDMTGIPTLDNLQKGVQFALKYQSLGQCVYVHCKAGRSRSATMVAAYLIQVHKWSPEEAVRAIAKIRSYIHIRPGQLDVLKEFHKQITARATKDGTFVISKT

| Target | log2 fold change (IRAK-1-4 Inhibitor I) | log2 fold change (ibrutinib) | log2 fold change [1] | log2 fold change (ralimetinib) | log2 fold change [2] | log2 fold change [3] | log2 fold change [4] | log2 fold change (pinometostat) | log2 fold change [5] | log2 fold change [6] | log2 fold change [7] | log2 fold change [8] | log2 fold change [9] | log2 fold change [10] | log2 fold change (Nexturastat A) | log2 fold change (vemurafenib) | log2 fold change [11] | log2 fold change [12] | log2 fold change (givinostat) | log2 fold change (barasertib) |
| --- | --- | --- | --- | --- | --- | --- | --- | --- | --- | --- | --- | --- | --- | --- | --- | --- | --- | --- | --- | --- |
| PTGFRN (UniProt Q9P2B2) | 0.009 | 0.06 | -0.111 | -0.029 | -0.026 | 0.222 (active) | 0.07 | 0.002 | 0.006 | 0.028 | -0.044 | -0.025 | 0.006 | -0.012 | -0.021 | 0.013 | -0.045 | -0.03 | 0.007 | -0.043 |
| PSMD2 (UniProt Q13200) | -0.08 | -0.035 | 0.039 | 0.018 | 0.021 | 0.039 | -0.296 (active) | 0.019 | 0.04 | -0.036 | 0.005 | 0.012 | -0.025 | -0.064 | 0.024 | -0.091 | -0.014 | 0.136 | -0.048 | -0.057 |
| PSMD9 (UniProt O00233) | 0.033 | -0.005 | -0.003 | -0.029 | 0.003 | 0.069 | -0.015 | -0.039 | 0.017 | -0.004 | -0.012 | 0.018 | 0.021 | 0.012 | -0.068 | -0.014 | -0.021 | -0.016 | -0.004 | 0 |
| POLD3 (UniProt Q15054) | -0.013 | -0.01 | -0.043 | -0.001 | -0.114 | -0.357 (active) | -0.117 | -0.016 | -0.091 | 0.013 | -0.131 | -0.055 | 0.03 | 0.007 | -0.115 | 0.082 | 0.049 | 0.065 | 0.018 | 0.006 |
| POLR2K (UniProt P53803) | -0.041 | 0.003 | 0.059 | -0.093 | 0.028 | 0.429 (active) | 0.093 | -0.092 | -0.02 | 0.027 | -0.036 | 0.065 | 0.056 | 0.024 | -0.162 | -0.001 | -0.024 | 0.075 | -0.137 | 0.023 |
| PIGG (UniProt Q5H8A4) | 0.004 | -0.039 | -0.032 | 0.168 | 0.015 | -0.046 | 0.005 | 0.027 | 0.011 | 0.018 | 0.016 | -0.003 | 0.004 | -0.007 | 0.018 | 0.359 | -0.019 | -0.045 | 0.001 | 0.001 |
| PTPMT1 (UniProt Q8WUK0) | 0.018 | -0.05 | -0.131 | -0.144 | -0.083 | -0.579 (active) | 0.052 | 0.013 | 0.043 | -0.057 | 0.043 | -0.019 | 0.025 | 0.025 | -0.114 | -0.047 | 0.031 | -0.029 | -0.029 | 0.041 |
| PPP1CA (UniProt P62136) | 0.041 | -0.02 | -0.018 | -0.012 | 0.007 | 0.015 | 0.009 | -0.071 | -0.013 | -0.007 | -0.024 | -0.019 | -0.071 | 0.164 | -0.09 | -0.023 | -0.05 | 0 | -0.009 | 0.035 |
| PLBD2 (UniProt Q8NHP8) | 0.04 | 0.009 | 0.003 | -0.071 | -0.01 | -0.106 | 0.025 | 0.001 | -0.018 | -0.023 | -0.053 | 0.058 | 0.02 | -0.051 | -0.053 | -0.028 | 0.001 | -0.008 | 0.004 | -0.013 |
| PRIM2 (UniProt P49643) | -0.043 | -0.04 | -0.065 | -0.058 | -0.265 | -0.213 | 0.074 | 0.005 | 0 | 0.059 | -0.028 | -0.018 | -0.019 | 0.054 | 0.017 | 0.054 | 0.03 | 0.023 | 0.085 | 0.08 |
| PPP1R12A (UniProt O14974) | -0.013 | -0.022 | -0.666 (active) | 0 | 0 | -0.119 | -0.014 | -0.003 | -0.514 (active) | -0.01 | -0.012 | -0.036 | 0.046 | 0.045 | 0.001 | 0.015 | 0.073 | -0.032 | 0.048 | 0.066 |
| PGGT1B (UniProt P53609) | 0.003 | -0.004 | -0.062 | -0.055 | 0.026 | -0.019 | 0.026 | -0.03 | 0.027 | -0.028 | -0.062 | 0.006 | 0.002 | 0.035 | -0.073 | -0.022 | -0.023 | -0.025 | 0.009 | 0.035 |
| PSMD3 (UniProt O43242) | -0.025 | -0.031 | 0.044 | 0.023 | -0.033 | 0.01 | -0.22 (active) | 0.067 | 0.016 | 0.039 | 0.023 | 0.022 | -0.052 | -0.024 | 0.065 | -0.06 | -0.032 | 0.034 | -0.028 | -0.066 |
| PTMA (UniProt P06454) | 0.034 | 0.049 | 0.127 | 0.251 | -0.133 | 0.085 | -0.289 | -0.092 | 0.063 | -0.021 | 0.133 | -0.041 | 0.053 | 0.213 | -0.077 | 0.05 | -0.044 | -0.008 | -0.022 | -0.013 |
| PITRM1 isoform 2 (UniProt Q5JRX3) | 0.045 | -0.045 | -0.046 | 0.239 (active) | -0.173 | -0.026 | 0.062 | -0.042 | -0.013 | 0.006 | 0.21 | -0.064 | 0.047 | 0.073 | -0.152 | 0.002 | -0.002 | 0.018 | -0.047 | -0.03 |
